This note sets out measurements from PubChem BioAssay (NCATS).

Experiment [1] deals with Cytochrome P450 3A4 (Homo sapiens) (UniProt P08684). Description: qHTS Assay for Inhibitors and Substrates of Cytochrome P450 3A4 (AID 884). Note: nearly all actives have a fitted effect of over 50% in size. Note: potency is the fitted concentration of half-maximal effect. The gist of the method:
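20 nM human CYP3A4 with 25 uM Luciferin-PPXE (at KM) in 200 mM KPO4, preincubated 10 min with compound; NADPH regeneration started a 60 min RT reaction. Luciferin detected by luminescence, normalized to 57 uM ketoconazole as full inhibition.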

A short description of experiment [2]: MultiTox-Fluor Cytotoxicity Assay - LYMP1-001 - Live Cells (AID 947).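 Note: 0% = DMSO only and full inhibition = tetraoctylammonium bromide control.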
Experiment [3] in a line: MultiTox-Fluor Cytotoxicity Assay - LYMP1-002 - Dead Cells (AID 960). Note: nearly all actives have a fitted effect of over 60% in size. The gist of the method: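 LYMP1-002 cells 2500/well; 5 hr 37 C pre-incubation; compound 16 hr 37 C; MultiTox-Fluor reagent 60 min RT; dead-cell fluor Ex/Em 485/520. Norm. to DMSO (0%) vs 15 uM tetraoctylammonium bromide (100%); Hill AC50.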
Experiment [4] in a line: Cell Viability - LYMP2-004 (AID 966).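 Note: plate controls were DMSO only for no effect and tetraoctylammonium bromide control for full effect; nearly all actives have a fitted effect of over 65% in size.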 The gist of the method: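 Cells seeded 2500/well, rested 5 hr at 37 C, dosed across a concentration series, incubated 24 hr at 37 C, then CellTiter-Glo added for 30 min at room temperature and luminescence read. Hill fitting gave AC50.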
A short description of experiment [5]: Cell Viability - LYMP1-002 - Assay at 24 hr (AID 993). Note: % is set by controls: 0 for no effect and ±100 for the full control effect. The gist of the method: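 Cells plated 2500/well, 5 hr 37 C; compounds added, 24 hr 37 C; CellTiter-Glo added, 30 min RT; luminescence read. Tetraoctylammonium bromide positive control. Hill-equation AC50.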
Experiment [6] concerns the target Peroxisome proliferator-activated receptor gamma (Homo sapiens) (UniProt P37231). Description: qHTS assay for small molecule agonists of peroxisome proliferator-activated receptor gamma signaling (AID 588536; active = well fitted curve in the direction sought with a large enough effect in the signal ratio, with a control signal flat, not every such curve was filed as active; the % refers to the signal ratio;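 note: 0% = DMSO basal wells and 100% = rosiglitazone at 2 µM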). The gist of the method:
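Test agents, titrated, stimulated HEK293 UAS-bla cells overnight (16 h, 37 C). Substrate CCF4 was then added for two hours at room temperature before fluorescence reading.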
(In general: In qHTS, concentration-response curves come from the screen itself.)

A short description of experiment [7]: qHTS assay for small molecule agonists of retinoid X receptor alpha signaling (AID 588544; calls by dose curve;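 for activation: 0% = DMSO basal wells and 100% = reference agonist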). The following applies: HEK293T RXRa-UAS-bla, beta-lactamase reporter, 18 h; 530 nm emission.
Experiment [8] addresses Retinoic acid receptor RXR-alpha (Homo sapiens) (UniProt P19793). The experiment is described as above.
The target in experiment [9] is Thyroid hormone receptor beta (Homo sapiens) (UniProt P10828). Description: qHTS assay for small molecule agonists of thyroid hormone receptor beta signaling (AID 588545; calls by dose curve). The gist of the method: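 In this cell-based screen, titrated compounds act on HEK 293 cells held in medium with 2% charcoal/dextran FBS, NEAA and pyruvate for 18 hrs at 37 C. Responses are expressed relative to T3 (10 nM) as 100% and basal DMSO as 0%.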

Experiment [10] has the same target. Kind of experiment: qHTS assay for small molecule antagonists of thyroid hormone receptor beta signaling (AID 588547; active = well fitted inhibition curve with a large enough effect in the signal ratio, with a control signal flat, not every such curve was filed as active; the % refers to the signal ratio;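 note: cells stimulated with 0.4 nM T3 agonist during compound exposure; series mostly up to about 77 µM; % is set by controls: 0 for no effect and ±100 for the full control effect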). To be noted: TR-UAS-bla HEK293, beta-lactamase ratio, antagonist mode, 18 h. The gist of the method: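 TR-UAS-bla GripTite HEK293 cells in 2% charcoal/dextran FBS medium were preincubated 4 h at 37 C, given compound (0.59 nM to 92 uM) plus 0.4 nM T3 (final) for 18 h, then CCF4 for 2 h at RT; Hill fit gave IC50.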

Experiment [11] concerns the target Voltage-gated inwardly rectifying potassium channel KCNH2 (Homo sapiens) (UniProt Q12809). Description: qHTS Assay for Small Molecule Inhibitors of the Human hERG Channel Activity (AID 588834).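 Note: top concentration of the series differs between compounds; % is set by controls: 0 for no effect and ±100 for the full control effect; lower thallium flux fluorescence means stronger hERG block; nearly all actives have a fitted effect of over 50% in size.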 The gist of the method: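 Measured: FluxOR fluorescence after thallium stimulation in U2OS cells transduced with hERG by baculovirus. Compounds pre-incubated around 10 min; medium Opti-MEM with 2% FCS. AC50 from Hill equation.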

The nature of experiment [12]: qHTS assay for small molecule activators of the p53 signaling pathway (AID 651743; active = well fitted activation curve with a large enough effect in the signal ratio, not every such curve was filed as active; the % refers to the signal ratio; note: series mostly up to about 92 µM; % of control where 0% means no effect). To be noted: HCT-116 p53RE-bla, beta-lactamase FRET ratio, 16 h; activation: stronger effect = higher value. The gist of the method: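 Cell-based beta-lactamase reporter (p53 response elements, HCT-116 background). After a 5-hour preincubation, cells received compound for 16 hours at 37 C; substrate development ran 2 hours at room temperature.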

A short description of experiment [13]: qHTS assay for small molecule disruptors of the mitochondrial membrane potential - 1 hr assay (AID 651754; calls by dose curve; note: % is set by controls: 0 for no effect and ±100 for the full control effect; nearly all actives have a fitted effect of over 35% in size). The gist of the method: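 HepG2, 2,000 cells/well, overnight attachment; cpd or DMSO 1 hr, 37C/5% CO2; Mito-MPS dye 30 min, 37C; fluorescence monomer (490/535) and aggregate (540/590).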
A short description of experiment [14]: qHTS assay for small molecule disruptors of the mitochondrial membrane potential - 5 hr assay (AID 651755; calls by dose curve; note: % is set by controls: 0 for no effect and ±100 for the full control effect; nearly all actives have a fitted effect of over 40% in size). In outline:
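HepG2 cells, attached overnight at 37C, were exposed to compound or DMSO for 5 hr at 37C, 5% CO2. Mito-MPS dye was then added for 30 min, and fluorescence read at 490/535 nm (monomers) and 540/590 nm (aggregates).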

Experiment [15] has as its target Tumor necrosis factor (Homo sapiens) (UniProt P01375). Kind of experiment: qHTS assay to identify small molecules that stimulate Tumor Necrosis Factor-alpha (TNF-alpha) secretion (AID 651757; active = well fitted curve in the direction sought with a large enough effect in the signal ratio; the % refers to the signal ratio; note: 0% is about no effect). In outline: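 Read-out is HTRF, a TR-FRET sandwich of cryptate- and XL665-labeled anti-TNF-alpha antibodies detecting cytokine secreted by THP-1 cells. Cells had been incubated with test compounds at 37 C for 17 hrs beforehand.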

Experiment [16] can be described thus: qHTS assay for environmental chemicals that activate the Aryl hydrocarbon Receptor (AhR) signaling pathway (AID 651777). Note: % of control where 0% means no effect; nearly all actives have a fitted effect of over 15% in size. The following applies: 1A2-DRE human hepatoma cells, luciferase, 24 h; activation: stronger effect = higher value. In outline: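 Concentration–response screening used 1,200 1A2-DRE cells per well, 24 hr compound exposure (37 C, 5% CO2), and One-Glo luminescence as the AhR-driven CYP1A2 reporter signal.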

The nature of experiment [17]: qHTS assay for small molecule agonists of the antioxidant response element (ARE) signaling pathway measured by Nrf2-dependant transcriptional activity (AID 720636; active = well fitted curve in the direction sought with a large enough effect in the repeat runs; an effect the other way counts as inactive or inconclusive; note: % of control where 0% means no effect). The gist of the method: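 Attachment 6 hr at 37 C, then compound versus DMSO vehicle for 16 hr in ARE-luc HepG2 cells (1% dialyzed FBS); luminescence recorded 30 min after ONE-Glo addition at room temperature.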

Experiment [18] in a line: qHTS assay for small molecule antagonists of the retinoid-related orphan receptor gamma (ROR-gamma) signaling pathway - cell viability counter screen (AID 720652; active = well fitted curve in the direction sought with a large enough effect in the repeat runs; an effect the other way counts as inactive or inconclusive;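 note: series mostly up to about 92 µM; compound exposure lasted 16 hr before ATP read; % is set by controls: 0 for no effect and ±100 for the full control effect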). The gist of the method: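 Luminescence from CellTiter-Glo after 30 min at room temperature reported cellular ATP as the cytotoxicity measure. Cells were the CHO reporter line with doxycycline-induced ROR-gamma expression, exposed to compound for 16 hr at 37 C.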

Experiment [19] has as its target Nuclear receptor subfamily 1 group I member 2 (Rattus norvegicus) (UniProt Q9R1A7). Description: qHTS assay for small molecule activators of the rat pregnane X receptor (rPXR) signaling pathway (AID 651751; call rule not given here; note: 0% is about no effect). To be noted: rPXR reporter cells, luciferase (One-Glo), 24 h.
Experiment [20] can be described thus: qHTS assay for small molecule activators of the human pregnane X receptor (PXR) signaling pathway (AID 720659; call rule not given here; note: 0% is about no effect).

Several values for one entry are separate records, joined by “and”; a condition that tells them apart may be missing. Equal values may be shown once. Records with an inconclusive call do not appear. Activity calls are given as the source filed them. Unless noted, calls come from the whole dose curve; as a rule, active = well fitted curve in the direction sought with a large enough effect; inconclusive = small, poorly fitted or top-dose-only effect, or another doubt; inactive = no such curve, though single readings can be large; an effect the other way counts as inactive or inconclusive.

Chain of Tumor necrosis factor (Homo sapiens) (P01375 whole entry, looked up): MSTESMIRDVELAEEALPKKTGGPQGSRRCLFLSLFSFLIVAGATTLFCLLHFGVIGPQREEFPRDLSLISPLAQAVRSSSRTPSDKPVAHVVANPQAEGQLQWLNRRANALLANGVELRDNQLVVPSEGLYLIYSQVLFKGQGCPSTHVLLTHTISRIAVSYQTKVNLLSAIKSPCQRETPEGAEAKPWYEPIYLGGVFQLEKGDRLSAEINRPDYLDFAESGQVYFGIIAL
Chain of Voltage-gated inwardly rectifying potassium channel KCNH2 (Homo sapiens) (Q12809 whole entry, looked up): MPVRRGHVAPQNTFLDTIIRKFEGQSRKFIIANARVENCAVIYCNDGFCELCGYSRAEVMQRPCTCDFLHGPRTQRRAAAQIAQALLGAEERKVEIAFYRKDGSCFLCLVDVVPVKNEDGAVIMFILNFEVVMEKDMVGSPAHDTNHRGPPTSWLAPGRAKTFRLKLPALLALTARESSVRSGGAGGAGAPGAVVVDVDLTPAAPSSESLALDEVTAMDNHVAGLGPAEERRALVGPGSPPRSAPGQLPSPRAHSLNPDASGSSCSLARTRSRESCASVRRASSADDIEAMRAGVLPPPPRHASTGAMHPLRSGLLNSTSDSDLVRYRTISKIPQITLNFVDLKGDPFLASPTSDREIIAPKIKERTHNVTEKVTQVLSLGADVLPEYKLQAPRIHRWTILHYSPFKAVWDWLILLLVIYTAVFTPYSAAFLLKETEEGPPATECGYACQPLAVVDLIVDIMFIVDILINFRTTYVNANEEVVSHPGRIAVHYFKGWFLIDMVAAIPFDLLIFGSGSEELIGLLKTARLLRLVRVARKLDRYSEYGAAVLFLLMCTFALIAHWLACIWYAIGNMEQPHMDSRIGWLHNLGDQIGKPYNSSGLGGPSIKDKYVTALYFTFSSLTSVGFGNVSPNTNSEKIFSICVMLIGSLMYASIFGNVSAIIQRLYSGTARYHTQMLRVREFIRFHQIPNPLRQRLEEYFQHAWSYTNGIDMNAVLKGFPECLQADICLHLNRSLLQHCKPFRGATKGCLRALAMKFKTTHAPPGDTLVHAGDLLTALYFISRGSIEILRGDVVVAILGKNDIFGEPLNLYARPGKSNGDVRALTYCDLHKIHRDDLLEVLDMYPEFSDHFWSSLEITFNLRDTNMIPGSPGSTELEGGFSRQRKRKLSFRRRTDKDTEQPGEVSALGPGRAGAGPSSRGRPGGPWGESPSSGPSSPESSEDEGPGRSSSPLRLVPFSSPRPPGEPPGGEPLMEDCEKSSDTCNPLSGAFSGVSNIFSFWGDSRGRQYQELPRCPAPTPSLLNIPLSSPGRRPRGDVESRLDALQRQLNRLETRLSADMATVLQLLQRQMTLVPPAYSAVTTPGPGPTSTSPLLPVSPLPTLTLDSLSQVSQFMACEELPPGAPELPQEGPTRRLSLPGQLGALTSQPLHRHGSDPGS
Chain of Peroxisome proliferator-activated receptor gamma (Homo sapiens) (P37231 whole entry, looked up): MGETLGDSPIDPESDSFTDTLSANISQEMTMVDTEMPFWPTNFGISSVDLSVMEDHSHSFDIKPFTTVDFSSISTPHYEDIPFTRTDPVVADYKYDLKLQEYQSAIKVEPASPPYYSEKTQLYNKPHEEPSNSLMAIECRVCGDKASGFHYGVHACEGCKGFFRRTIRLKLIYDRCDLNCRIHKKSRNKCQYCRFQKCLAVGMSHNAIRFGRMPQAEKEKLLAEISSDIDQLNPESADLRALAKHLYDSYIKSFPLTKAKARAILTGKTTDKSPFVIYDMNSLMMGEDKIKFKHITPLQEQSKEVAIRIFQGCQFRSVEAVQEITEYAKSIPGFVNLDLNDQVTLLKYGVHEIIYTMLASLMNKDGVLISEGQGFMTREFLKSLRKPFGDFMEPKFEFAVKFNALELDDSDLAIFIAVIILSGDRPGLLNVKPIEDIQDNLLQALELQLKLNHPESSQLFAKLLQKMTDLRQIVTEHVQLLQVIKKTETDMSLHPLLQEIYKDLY
Chain of Nuclear receptor subfamily 1 group I member 2 (Rattus norvegicus) (Q9R1A7 whole entry, looked up): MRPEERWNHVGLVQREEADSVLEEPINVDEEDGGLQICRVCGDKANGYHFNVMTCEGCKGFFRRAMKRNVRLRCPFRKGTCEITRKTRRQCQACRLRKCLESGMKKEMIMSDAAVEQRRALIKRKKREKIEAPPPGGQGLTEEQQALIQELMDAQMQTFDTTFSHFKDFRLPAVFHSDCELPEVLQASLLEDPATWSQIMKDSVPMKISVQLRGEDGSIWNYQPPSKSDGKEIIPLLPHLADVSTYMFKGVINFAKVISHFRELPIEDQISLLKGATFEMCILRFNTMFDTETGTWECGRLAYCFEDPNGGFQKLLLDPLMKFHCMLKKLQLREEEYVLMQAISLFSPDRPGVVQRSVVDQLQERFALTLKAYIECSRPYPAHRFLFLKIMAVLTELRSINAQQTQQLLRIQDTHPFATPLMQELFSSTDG
Chain of Retinoic acid receptor RXR-alpha (Homo sapiens) (P19793 whole entry, looked up): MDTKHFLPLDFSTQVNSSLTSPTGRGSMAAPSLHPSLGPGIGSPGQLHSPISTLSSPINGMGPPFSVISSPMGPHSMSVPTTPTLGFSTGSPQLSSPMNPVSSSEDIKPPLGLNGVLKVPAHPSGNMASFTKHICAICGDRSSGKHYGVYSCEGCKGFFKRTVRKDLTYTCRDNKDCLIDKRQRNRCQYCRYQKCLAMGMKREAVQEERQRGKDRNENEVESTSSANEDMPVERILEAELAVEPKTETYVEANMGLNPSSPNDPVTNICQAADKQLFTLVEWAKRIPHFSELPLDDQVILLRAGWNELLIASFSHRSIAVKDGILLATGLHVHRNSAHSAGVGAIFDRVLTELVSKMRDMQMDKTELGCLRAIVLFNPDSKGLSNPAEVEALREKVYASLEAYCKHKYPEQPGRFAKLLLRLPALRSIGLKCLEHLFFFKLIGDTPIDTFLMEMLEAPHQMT
Chain of Cytochrome P450 3A4 (Homo sapiens) (P08684 whole entry, looked up): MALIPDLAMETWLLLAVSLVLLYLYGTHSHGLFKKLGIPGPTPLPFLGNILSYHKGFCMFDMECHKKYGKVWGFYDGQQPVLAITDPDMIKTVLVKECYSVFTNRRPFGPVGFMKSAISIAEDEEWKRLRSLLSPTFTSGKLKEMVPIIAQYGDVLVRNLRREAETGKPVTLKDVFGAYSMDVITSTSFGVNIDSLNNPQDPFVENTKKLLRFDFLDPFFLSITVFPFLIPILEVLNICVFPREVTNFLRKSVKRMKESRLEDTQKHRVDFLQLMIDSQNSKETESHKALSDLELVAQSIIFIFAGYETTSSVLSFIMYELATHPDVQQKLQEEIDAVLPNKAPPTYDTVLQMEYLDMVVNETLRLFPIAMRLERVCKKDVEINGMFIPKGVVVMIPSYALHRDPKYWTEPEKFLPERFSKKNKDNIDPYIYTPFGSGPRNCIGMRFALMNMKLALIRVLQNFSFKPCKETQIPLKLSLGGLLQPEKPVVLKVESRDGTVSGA
Chain of Thyroid hormone receptor beta (Homo sapiens) (P10828 whole entry, looked up): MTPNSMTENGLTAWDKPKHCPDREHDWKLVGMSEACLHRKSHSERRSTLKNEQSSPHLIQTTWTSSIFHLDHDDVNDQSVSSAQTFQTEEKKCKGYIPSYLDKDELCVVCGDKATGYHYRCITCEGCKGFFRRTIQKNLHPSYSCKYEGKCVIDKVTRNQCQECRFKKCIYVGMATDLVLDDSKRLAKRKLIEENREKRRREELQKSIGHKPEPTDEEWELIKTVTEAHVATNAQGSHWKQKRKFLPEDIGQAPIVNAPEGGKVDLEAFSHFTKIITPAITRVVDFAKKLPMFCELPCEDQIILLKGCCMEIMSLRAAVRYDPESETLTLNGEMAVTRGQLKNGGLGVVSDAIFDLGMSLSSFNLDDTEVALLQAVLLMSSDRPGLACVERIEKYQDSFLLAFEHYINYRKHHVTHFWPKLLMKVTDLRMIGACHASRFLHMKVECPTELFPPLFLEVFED

Regarding `Clc1cc(Cl)c(Cl)cc1Cl`, the Potency result in experiment [1], in experiment [2], in experiment [3], in [4], in [5] and in experiment [11] was “inactive” each time. Further, the Potency result in experiment [13], in [14], in [17] and in experiment [18] was “inactive” in each case. In addition, the outcome in experiment [6], in experiment [8], in experiment [9], in experiment [15] and in experiment [20] was inactive. The max response is 4.21% and -11.5% in [7]; 1.48% (inactive) and 5.88% (inactive) in [19]. Moreover, the activity change % (negative = inhibition) in experiment [10] was 5.68% (inactive) and 7.52% (inactive). Also, the activation in [12] was -2.65% (inactive) and -1.28% (inactive); in [16], -0.0961% (inactive) and 4.29% (inactive).

For the compound `C1OCOCO1`, the Potency result in experiment [1], in [2], in experiment [3], in [4], in [5] and in [11] was “inactive” each time. For the same compound, the Potency result in experiment [13], in experiment [14], in [17] and in experiment [18] was “inactive” each time. For the same compound, the outcome in experiment [6], in experiment [8], in [9], in experiment [15] and in [20] was inactive. Further, the values for the max response in [7] and in experiment [19] were -5.21% and -2.23% (inactive), respectively. Besides, in experiment [10], the activity change % (negative = inhibition) is 5.08% (inactive). Besides, the results for the activation in experiment [12] and in [16] were -3.32% (inactive) and -0.144% (inactive), respectively.

With `COc1cccc(-c2ccc3ncnc(NCc4ccc(OC)cc4OC)c3c2)c1`, the Potency in [1] is 2510 nM (active).

As to `CCC(C)c1ccccc1O` (stereo not drawn), the Potency entry in experiment [1], in experiment [2], in experiment [3], in experiment [4], in [5] and in experiment [11] was “inactive” each time. Besides, the Potency result in [13], in [14], in experiment [17] and in experiment [18] was “inactive” in each case. Further, the compound was called inactive in experiment [6], in experiment [8], in experiment [9], in experiment [15] and in experiment [20]. For the same compound, the max response in experiment [7] is -16.8% and -5.28% and 4.79%; in experiment [19] it was 11.2% (inactive) and -2.55% (inactive) and 1.18% (inactive). Moreover, in experiment [10], the activity change % (negative = inhibition) is -2.64% (inactive) and 0.537% (inactive). Also, the activation in experiment [16] is -0.0817% (inactive) and -0.418% (inactive) and 0.519% (inactive).

In the case of `CCCCC(CC)CN` (stereo not drawn), the Potency result in [1], in [2], in [3], in experiment [4], in experiment [5] and in experiment [11] was “inactive” in each case. The Potency result in experiment [13], in experiment [14], in [17] and in [18] was “inactive” throughout. Moreover, the call in experiment [6], in experiment [8], in [9], in [15] and in experiment [20] was inactive. In addition, the max response was -5.69% and -12.2% in experiment [7]; 1.98% (inactive) and 0.48% (inactive) in experiment [19]. The activity change % (negative = inhibition) in experiment [10] was 20% (inactive) and -6.26% (inactive). Besides, the activation is -5.5% (inactive) and 1.33% (inactive) in experiment [12]; 0.546% (inactive) and 3.21% (inactive) in [16].

As to `COC(=O)c1ccc(C)cc1`, the Potency entry in experiment [1], in experiment [2], in [4], in experiment [5], in experiment [11] and in experiment [13] was “inactive” in each case. Further, the Potency result in experiment [14], in experiment [17] and in experiment [18] was “inactive” each time. Also, the max response in experiment [7] was 8.76% and -8.45%; in experiment [19], 1.84% (inactive) and -0.952% (inactive). Moreover, the result in experiment [8], in experiment [9], in experiment [15] and in experiment [20] was inactive. Besides, in experiment [10], the activity change % (negative = inhibition) is -22.1% (inactive) and -12.5% (inactive). The activation in experiment [12] is 2.24% (inactive) and -1.53% (inactive); in experiment [16], -1.02% (inactive) and 0.0239% (inactive).
